Measured values as given in PubChem BioAssay (EPA / NIEHS).
Several values for one entry are separate records, joined by “and”; a condition that tells them apart may be missing. Equal entries are not always repeated. Results filed as inconclusive are left out. Where a structure was tested more than once in an assay, its records may differ in their call. Activity calls are given as the source filed them. The calls were made as follows, unless noted: active = hit-call score of the fitted dose curve at least 0.9, where 1 is the maximum; inactive = score below 0.9.

Columns and labels:
[1] = CCTE_Shafer_MEA_dev_spike_duration_mean: CCTE's Neural Network Formation Assay for Mean Spike Duration, Shafer Lab (AID 2284051);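 also: mean network spike duration pooled as area under curve over DIV 5 to 12 recordings; potency for a decrease in mean network spike duration versus DMSO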
In short: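 Readout is the average length of network spikes, clustered firing across electrodes, summed over DIV 5, 7, 9 and 12 as area under the curve. Neurons from rat cortex developed networks on MEA plates under continuous 12-day exposure.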

[2] = CCTE_Shafer_MEA_dev_network_spike_duration_std: CCTE's Neural Network Formation Assay for Standard Deviation of Network Spike Duration, Shafer Lab (AID 2284052);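 also: area under curve of spike duration SD across recording days 5 to 12; hits are decreases in network spike duration SD versus DMSO vehicle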
In short: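 Read-out is the trapezoidal area-under-the-curve across recordings made on days 5, 7, 9 and 12, fitted in the negative direction against DMSO baseline. Neurons were primary rat cortical cells treated from day 0, with treatment renewed at each feed.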

[3] = CCTE_Shafer_MEA_dev_per_network_spike_spike_number_mean: CCTE's Neural Network Formation Assay for Mean Number of Spikes in a Network Spike, Shafer Lab (AID 2284053);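 also: fitted as decrease in spikes per network spike relative to DMSO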
In short: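 Continuous twelve-day exposure of developing rat cortical networks grown over 16 microelectrodes per well; spontaneous firing is captured at four time points, and the per-network-spike spike number is integrated over development by trapezoidal AUC.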

[4] = CCTE_Shafer_MEA_dev_per_network_spike_spike_percent: CCTE's Neural Network Formation Assay for Percent of Spikes in a Network Spike, Shafer Lab (AID 2284054)
In short: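 Read-out: percent of spikes falling in a 0.05 s window at network-spike peak, from spontaneous MEA recordings on days 5, 7, 9 and 12; trapezoidal AUC; loss of signal versus DMSO. Rat cortical cultures, compound present throughout.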

[5] = UKN5_HCS_SBAD2_cell_viability: Viability Assessment in the University of Konstanz (UKN) Leist Lab Neurite Outgrowth Assay in human iPSC-derived immature Dorsal Root Ganglia Neurons (UKN5) (AID 2284056)
In short: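 iPSC-derived immature peripheral neurons (SBAD2) seeded on Matrigel with CHIR99021, SU5402 and DAPT, dosed 1 h later for 24 h. Viability from Hoechst H-33342 and calcein-AM live staining, high-content imaging; bidirectional fit versus DMSO.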

[6] = UKN5_HCS_SBAD2_neurite_outgrowth: University of Konstanz (UKN) Leist Lab Neurite Outgrowth Assay in human iPSC-derived immature Dorsal Root Ganglia Neurons (UKN5) (AID 2284070); conditions: actives raise or lower the signal
In short: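 Neurite area from calcein-AM high-content images after 24 h exposure (staining included), with H-33342 for viability, fitted both directions against DMSO. Cells: thawed immature SBAD2 peripheral neurons, 100.000 cells/cm2, with CHIR99021, SU5402, DAPT; dosing 1 h after seeding.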

[7] = CCTE_Shafer_MEA_dev_AB: CCTE's Alamar Blue Assay for Cytotoxicity in the Neural Network Formation Assay, Shafer Lab (AID 2284083; active = hit-call score of the fitted dose curve at least 0.9, where 1 is the maximum;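 also: resazurin reduction fluorescence as viability of cultured neurons; twelve days of exposure from plating with re-dosing on DIV 5 and 9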)
In short: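 Fluorescent resazurin reduction serves as the viability read-out, with DMSO as negative control and baseline. Cells were primary rat cortical neurons grown on MEA plates and dosed from day 0 to day 12, treatment renewed on DIV 5 and 9.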

[8] = CCTE_Shafer_MEA_dev_mutual_information_norm: CCTE's Neural Network Formation Assay for Mutual Information Normalization, Shafer Lab (AID 2284091);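 also: mutual information between electrodes summarised as area under curve across four recording days; potency is for a decrease in mutual information relative to DMSO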
In short: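 Neurons from rat cortex were seeded at 1.5 x 10^5 cells/well onto PEI-coated MEAs in a laminin drop, then exposed to compound from day 0 for twelve days. Network recordings on four days gave mutual information, summarised by AUC relative to DMSO.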

[9] = CCTE_Shafer_MEA_dev_correlation_coefficient_mean: CCTE's Neural Network Formation Assay for Mean Correlation Coefficient, Shafer Lab (AID 2284093);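 also: well mean pairwise spike train correlation integrated as AUC over recording days 5 to 12; potency fitted for loss of correlation relative to DMSO vehicle wells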
In short: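 Read-out: well-mean correlation coefficient of spike trains between electrode pairs, collapsed over four recording days as trapezoidal area-under-the-curve. Developing rat cortical neuron networks grown on MEAs received test chemical continuously from plating.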

[10] = UKN2_HCS_IMR90_neural_migration: University of Konstanz (UKN) Leist Lab Neural Crest Cell Migration Assay in human induced IMR90 Pluripotent Stem Cells (UKN2) (AID 2284204); conditions: actives raise or lower the signal
In short: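 Stopper-exclusion migration (cMINC), human iPSC-derived neural crest cells; N2-S + EGF/FGF; compound added 24 h post-stopper removal, 24 h exposure. Readout: calcein-AM/Hoechst 30 min, HCS fluorescence imaging; bidirectional fitting, DMSO baseline.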

[11] = UKN4_HCS_LUHMES_neurite_outgrowth: University of Konstanz (UKN) Leist Lab Neurite Outgrowth Assay in human LUHMES cells (UKN4) (AID 2284206); conditions: actives raise or lower the signal
In short: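 After 24 h compound treatment beginning shortly after replating of 2-day-differentiated LUHMES cells, calcein-AM and H-33342 live staining allowed high-content imaging of neurite area and viability. Fitted bidirectionally against DMSO.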

[12] = IUF_NPC1b_proliferation_BrdU_72hr: Leibniz Research Institute for Environmental Medicine (IUF) 72-hour Neural Progenitor Cell Bromodeoxyuridine (BrdU) Proliferation Assay (NPC1b) (AID 2284207)
In short: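 Luminescent BrdU ELISA measured DNA synthesis during the last 16 h of a 72 h exposure of primary human neural progenitor spheres grown with EGF and FGF. Signal was fitted relative to DMSO controls.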

[13] = IUF_NPC1a_proliferation_area_72hr: Leibniz Research Institute for Environmental Medicine (IUF) 72-hour Neural Progenitor Cell Proliferation Area Assay (NPC1a) (AID 2284208)
In short: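 Single 0.25–0.35 mm human fetal neural progenitor spheres in proliferation medium with EGF and FGF, exposed 72 h from plating without renewal at 37C, pH 7.2-7.6. Sphere area growth measured by automated phase-contrast imaging, relative to DMSO.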

[14] = IUF_NPC1_viability_72hr: Viability Assessment at 72 hours in the Leibniz Research Institute for Environmental Medicine (IUF) Neural Progenitor Cell Proliferation Assay (NPC1) (AID 2284209)
In short: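 Viability was measured by resazurin-to-resorufin fluorescence (alamar blue) after 72 h of continuous exposure without compound renewal. Each well held one hNPC sphere (gestational week 16-19 fetal cortex, 0.25-0.35 mm) cultured in EGF/FGF proliferation medium at 37C and pH 7.2-7.6.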

[15] = CCTE_Mundy_HCI_Cortical_Synap_Neur_Matur_NeuriteSpotCountPerNeuriteLength: CCTE's Synaptogenesis and Neurite Maturation Assay in rat cortical cells for Neurite Spot Count per Neurite Length, Mundy Lab (AID 2284210)
In short: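 Read-out: synaptophysin puncta counted along MAP2-stained neurites, normalised to neurite length, by automated high-content imaging. Rat cortical cells; AraC DIV 5; chemical dosing DIV 7; termination DIV 12. DMSO baseline.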

[16] = CCTE_Mundy_HCI_Cortical_NOG_NeuriteCount: CCTE's Neurite Outgrowth Assay in rat cortical cells for Neurite Count, Mundy Lab (AID 2284212);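 also: cells fixed about two days after chemical exposure began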
In short: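 Rat cortical primary cells; compound added 2 h post-plating, 1/10 dilution of working solution. Anti-betaIII-tubulin/AF488 ICC; ArrayScan neurite count vs DMSO.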

Measured: AC50

[CH3][Hg][Cl]
inactive: [14]
active: [1] 275 nM | [2] 164 nM | [3] 536 nM | [4] 309 nM | [5] 3.17 µM | [6] 636 nM | [7] 283 nM | [8] 134 nM | [9] 306 nM | [10] 5 µM | [11] 164 nM | [12] 906 nM and 968 nM | [13] 370 nM | [14] 820 nM | [15] 881 nM | [16] 493 nM
